PubChem BioAssay (NCATS)
Inconclusive results are not listed. Calls of active or inactive are those of the source. Calls come from the whole dose curve; as a rule, active = well fitted cell-killing curve with a large enough effect; inconclusive = small, poorly fitted or top-dose-only effect, or effect the other way; inactive = flat fitted curve, though single readings scatter.

What was measured:
Experiment in all cases: Primary qHTS to identify gynecologic anti-cancer compounds using libraries of approved drugs and bioactive compounds (AID 1345084); note: nearly all actives have a fitted effect of over 55% in size
CAOV3 = conditions: Gynecologic cancer cell panel viability, ATPlite luminescence, 48 h; series mostly up to 57.5 µM
Summary of the method: (§1)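 Five-point cytotoxicity, 48 h drug exposure at 37 C, 5% CO2, on cells seeded 16 h beforehand. ATP content read by ATPlite luminescence.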

CASKI = conditions: Gynecologic cancer cell panel viability, ATPlite luminescence, 48 h; series mostly up to 57.5 µM
Summary of the method: as §1

Es-2 = conditions: Gynecologic cancer cell panel viability, ATPlite luminescence, 48 h; series mostly up to 57.5 µM
Summary of the method: as §1

HeLa = conditions: Gynecologic cancer cell panel viability, ATPlite luminescence, 48 h; series mostly up to 57.5 µM
Summary of the method: as §1

Hek293T = conditions: Gynecologic cancer cell panel viability, ATPlite luminescence, 48 h, control line for the selectivity index; series mostly up to 57.5 µM
Summary of the method: as §1

JEG-3 = conditions: Gynecologic cancer cell panel viability, ATPlite luminescence, 48 h; series mostly up to 57.5 µM
Summary of the method: as §1

OV90 = conditions: Gynecologic cancer cell panel viability, ATPlite luminescence, 48 h; series mostly up to 57.5 µM
Summary of the method: as §1

PA-1 = conditions: Gynecologic cancer cell panel viability, ATPlite luminescence, 48 h; series mostly up to 57.5 µM
Summary of the method: as §1

SKOV3 = conditions: Gynecologic cancer cell panel viability, ATPlite luminescence, 48 h; series mostly up to 57.5 µM
Summary of the method: as §1

Tov-21-G = conditions: Gynecologic cancer cell panel viability, ATPlite luminescence, 48 h; series mostly up to 57.5 µM
Summary of the method: as §1

Tov112D = conditions: Gynecologic cancer cell panel viability, ATPlite luminescence, 48 h; series mostly up to 57.5 µM
Summary of the method: as §1
% is set by controls: 0 for no effect and ±100 for the full control effect.

Cc1cc(O)cc(Oc2cc(C)c(C(=O)O)c(O)c2)c1
inactive: Potency (CAOV3) | Potency (CASKI) | Potency (Es-2) | Potency (HeLa) | Potency (Hek293T) | Potency (JEG-3) | Potency (OV90) | Potency (PA-1) | Potency (SKOV3) | Potency (Tov-21-G) | Potency (Tov112D)

C[C@@H]1C(=O)O[C@H]2CC34[C@H]5C[C@@H](C(C)(C)C)C36[C@@H](OC(=O)[C@@H]6O)OC4(C(=O)O5)[C@]21O (stereo partly specified)
inactive: Potency (CAOV3) | Potency (CASKI) | Potency (Es-2) | Potency (HeLa) | Potency (Hek293T) | Potency (JEG-3) | Potency (OV90) | Potency (PA-1) | Potency (SKOV3) | Potency (Tov-21-G) | Potency (Tov112D)

O=C(NC[C@H](O)CN1CCc2ccccc2C1)c1cc(NC2COC2)ncn1
inactive: Potency (CAOV3) | Potency (CASKI) | Potency (Es-2) | Potency (HeLa) | Potency (Hek293T) | Potency (JEG-3) | Potency (OV90) | Potency (PA-1) | Potency (SKOV3) | Potency (Tov-21-G) | Potency (Tov112D)

COC(=O)C12C(=O)C(C)=C(O)C1(C)C(C)=CC1C34CCC(OC3=O)C(C)(C)C4CCC12C (stereo unspecified)
inactive: Potency (CAOV3) | Potency (CASKI) | Potency (Es-2) | Potency (HeLa) | Potency (Hek293T) | Potency (JEG-3) | Potency (OV90) | Potency (PA-1) | Potency (SKOV3) | Potency (Tov-21-G) | Potency (Tov112D)

CC(CCC1(O)OC2CC3C4CCC5CC(O[C@@H]6O[C@H](CO)[C@@H](O)[C@H](O)[C@H]6O[C@@H]6OC[C@@H](O)[C@H](O)[C@H]6O)C(O)CC5(C)C4CCC3(C)C2C1C)CO[C@@H]1O[C@H](CO)[C@@H](O)[C@H](O)[C@H]1O (stereo partly specified)
inactive: activity change, negative = cytotoxicity (CAOV3) 10.9% [at 11.6 µM] | activity change, negative = cytotoxicity (CASKI) 14.6% [at 11.6 µM] | activity change, negative = cytotoxicity (Es-2) -0.82% [at 11.6 µM] | activity change, negative = cytotoxicity (HeLa) -1.03% [at 11.6 µM] | activity change, negative = cytotoxicity (Hek293T) -3.21% [at 11.6 µM] | activity change, negative = cytotoxicity (JEG-3) 4.38% [at 11.6 µM] | activity change, negative = cytotoxicity (OV90) -1.54% [at 11.6 µM] | activity change, negative = cytotoxicity (PA-1) 17.2% [at 11.6 µM] | activity change, negative = cytotoxicity (SKOV3) 0% [at 11.6 µM] | activity change, negative = cytotoxicity (Tov-21-G) 0.148% [at 11.6 µM] | activity change, negative = cytotoxicity (Tov112D) 1.16% [at 11.6 µM]

C[C@@H]1O[C@@H](O[C@H]2[C@H](OC(=O)C34CCC(C)(C)CC3C3=CCC5C6(C)CC(O)C(O[C@@H]7O[C@H](CO)[C@@H](O)[C@H](O)[C@H]7O)C(C)(C(=O)O)C6CCC5(C)C3(CO)CC4)O[C@H](C)[C@H](O)[C@@H]2O)[C@H](O)[C@H](O)[C@H]1O[C@@H]1OC[C@@H](O)[C@H](O)[C@H]1O (stereo partly specified)
inactive: activity change, negative = cytotoxicity (CAOV3) 18.2% [at 11.6 µM] | activity change, negative = cytotoxicity (CASKI) 8.6% [at 11.6 µM] | activity change, negative = cytotoxicity (Es-2) 0.101% [at 11.6 µM] | activity change, negative = cytotoxicity (HeLa) 10.9% [at 11.6 µM] | activity change, negative = cytotoxicity (Hek293T) 7.78% [at 11.6 µM] | activity change, negative = cytotoxicity (JEG-3) 4.58% [at 11.6 µM] | activity change, negative = cytotoxicity (OV90) 3.81% [at 11.6 µM] | activity change, negative = cytotoxicity (PA-1) 8.42% [at 11.6 µM] | activity change, negative = cytotoxicity (SKOV3) 7.96% [at 11.6 µM] | activity change, negative = cytotoxicity (Tov-21-G) 2.58% [at 11.6 µM] | activity change, negative = cytotoxicity (Tov112D) 2.79% [at 11.6 µM]

CC1(C(=O)O)CCCC2(C)C1CCC13CC(CCC21)C1(CO)OC31 (stereo unspecified)
inactive: Potency (CAOV3) | Potency (CASKI) | Potency (Es-2) | Potency (HeLa) | Potency (Hek293T) | Potency (JEG-3) | Potency (OV90) | Potency (PA-1) | Potency (SKOV3) | Potency (Tov-21-G) | Potency (Tov112D)

COc1ccc(C)c2sc(NC(=O)c3ccncc3)nc12
inactive: Potency (CAOV3) | Potency (CASKI) | Potency (Es-2) | Potency (HeLa) | Potency (Hek293T) | Potency (JEG-3) | Potency (OV90) | Potency (PA-1) | Potency (SKOV3) | Potency (Tov-21-G) | Potency (Tov112D)

CC(C)CNC(=O)/C=C/CCCCc1ccc2c(c1)OCO2
inactive: Potency (CAOV3) | Potency (CASKI) | Potency (Es-2) | Potency (HeLa) | Potency (Hek293T) | Potency (JEG-3) | Potency (OV90) | Potency (PA-1) | Potency (SKOV3) | Potency (Tov-21-G) | Potency (Tov112D)

CC(=O)O[C@H](C[C@@H](C)[C@H]1C(=O)[C@H](O)[C@@]2(C)[C@@H]3CCC4C(C)(C)[C@@H](O[C@@H]5OC[C@H](O)[C@H](O)[C@H]5O)CC[C@@]45C[C@@]35CC[C@]12C)[C@@H]1OC1(C)C (stereo partly specified)
inactive: Potency (CAOV3) | Potency (CASKI) | Potency (Es-2) | Potency (HeLa) | Potency (Hek293T) | Potency (JEG-3) | Potency (OV90) | Potency (PA-1) | Potency (SKOV3) | Potency (Tov-21-G) | Potency (Tov112D)

OCC1OC(Oc2cc(O)c3c(c2)OC(c2ccc(O)cc2)C(O)C3)C(O)C1O (stereo unspecified)
inactive: Potency (CAOV3) | Potency (CASKI) | Potency (Es-2) | Potency (HeLa) | Potency (Hek293T) | Potency (JEG-3) | Potency (OV90) | Potency (PA-1) | Potency (SKOV3) | Potency (Tov-21-G) | Potency (Tov112D)
